Here are results for 44 compounds from the antibiotic and cytotoxicity screens of Wong et al. (2023).

The structures appear in SMILES notation. Out of some 39,000 compounds screened, about 3,300 (8.5%) were called active. The sample as a whole holds a higher share of actives than the screen did.

This test deals with HepG2. As to the kind of experiment: cytotoxicity call (relative viability < 0.9). The note with it: 10 µM.
Regarding `COc1cccc(S(=O)(=O)N2C[C@H](O)COC[C@H]3O[C@@H](CC(=O)NCCCN4CCOCC4)CC[C@@H]32)c1`, the cytotoxicity call is “inactive”. For `C[C@H](CO)N1C[C@H](C)[C@H](CN(C)C(=O)Cc2ccccc2)OCCCC[C@H](C)Oc2ccc(NC(=O)Nc3ccc(F)cc3)cc2C1=O` the value was “inactive”; for `C[C@@H]1CCCCO[C@@H](CN(C)C(=O)C2CCCCC2)[C@@H](C)CN([C@@H](C)CO)C(=O)c2cc(NC(=O)c3ccccc3)ccc2O1`, “inactive”; for `CC(=O)N1[C@H](CNC(=O)CN2CCOCC2)[C@@H](c2ccccc2)[C@@H]1CO`, “inactive”.

With `CC(C)CC#Cc1ccc2c(c1)O[C@@H](CN(C)C(=O)C1CCOCC1)[C@@H](C)CN([C@@H](C)CO)S2(=O)=O`, the cytotoxicity call is “inactive”. For `COc1ccc(NC(=O)Nc2ccc3c(c2)C(=O)N([C@@H](C)CO)C[C@@H](C)[C@@H](CN(C)S(=O)(=O)c2ccc(C)cc2)OCCCC[C@@H](C)O3)cc1` the value was “inactive”.

As for `OCC1OC(OC2C(CO)OC(O)C(O)C2O)C(O)C(O)C1O` (stereo not drawn), the cytotoxicity call is “inactive”.

In the case of `C[C@H](CO)N1C[C@H](C)[C@H](CN(C)S(C)(=O)=O)Oc2ccc(NC(=O)CCC(F)(F)F)cc2CC1=O`, the cytotoxicity call is “inactive”. For `Cc1ccc(S(=O)(=O)N(C)C[C@@H]2Oc3ccc(NS(=O)(=O)c4cn(C)cn4)cc3C(=O)N([C@@H](C)CO)C[C@H]2C)cc1` the value was “inactive”; for `C[C@H]1CN([C@@H](C)CO)C(=O)c2cccc(NC(=O)Nc3ccccc3)c2O[C@@H]1CN(C)Cc1ccc(C(=O)Nc2ccccc2N)cc1`, “inactive”; for `CC(C)(CO)Nc1ncnc(N)c1[N+](=O)[O-]`, “inactive”.

Regarding `C[C@H]1CN([C@@H](C)CO)C(=O)c2cc(NC(=O)Nc3ccc(F)cc3)ccc2O[C@@H]1CN(C)Cc1ccc(Oc2ccccc2)cc1`, the cytotoxicity call is “active”. For `COc1ccc([Si](C)(C)[C@@H]2[C@@H](CC(=O)N(CCO)Cc3ccccc3)O[C@]3(C(=O)N(Cc4cccc(N5CCCCC5=O)c4)c4ccccc43)[C@H]2C)cc1` the value was “inactive”. As to `CCCNC(=O)N1C[C@@H](O)COC[C@H]2O[C@H](CC(=O)N3CCN(C)CC3)CC[C@@H]21`, the cytotoxicity call is “inactive”. Take `C[C@H]1CCCCO[C@H](CN(C)S(=O)(=O)c2ccc(Cl)cc2)[C@@H](C)CN([C@@H](C)CO)C(=O)c2cc(NC(=O)Nc3ccc(F)cc3)ccc2O1`: the cytotoxicity call is “inactive”.

For the compound `Cc1ccc(S(=O)(=O)N(C)C[C@H]2OCCCC[C@@H](C)Oc3ccc(NC(=O)NC4CCCCC4)cc3C(=O)N([C@H](C)CO)C[C@H]2C)cc1`, the cytotoxicity call was “active”. For `C[C@H]1CN([C@@H](C)CO)C(=O)c2cccc(NC(=O)c3nc4ccccc4s3)c2O[C@@H]1CN(C)CC1CCCCC1` the value was “inactive”; for `C[C@@H]1CCCCO[C@H](CN(C)Cc2ccc(C(=O)O)cc2)[C@@H](C)CN([C@H](C)CO)C(=O)c2cc(NC(=O)C3CCCCC3)ccc2O1`, “inactive”; for `C[C@@H]1CN([C@H](C)CO)C(=O)c2c(c3ccccc3n2C)-c2ccccc2CO[C@H]1CN(C)C(=O)Nc1cccc(C(F)(F)F)c1`, “inactive”.

In the case of `C[C@@H]1C=CNN1C(=O)c1cccnc1`, the cytotoxicity call is “inactive”.

Regarding `CCS(=O)(=O)Nc1ccc2c(c1)C(=O)N(C)[C@@H]1CC[C@@H](CC(=O)NCCOC)O[C@@H]1CO2`, the cytotoxicity call was “inactive”. In the case of `O=C(Nc1ccccc1)Nc1ccc(Nc2ccccc2)cc1`, the cytotoxicity call was “active”. For `O=C(O)CC[C@H]1CCC(=O)N1`, the cytotoxicity call is “inactive”. Turning to `Cc1ccc(S(=O)(=O)Nc2ccc3c(c2)CC(=O)N([C@@H](C)CO)C[C@H](C)[C@H](CN(C)Cc2ccc(Oc4ccccc4)cc2)O3)cc1`, the cytotoxicity call is “inactive”. For `COc1ccc(COC[C@]23N=C4Sc5ccc([N+](=O)[O-])cc5C(=O)N4[C@H](c4ccccc4O2)[C@H]3CO[Si](C)(C)C(C)(C)C)cc1`, the cytotoxicity call is “inactive”. For `CCC(=O)N(C)C[C@H]1Oc2ncc(C#C[C@H](C)O)cc2C(=O)N([C@H](C)CO)C[C@@H]1C` the value was “inactive”. For `C[C@H]1CN([C@@H](C)CO)S(=O)(=O)c2ccc(C#CC3CC3)cc2O[C@@H]1CN(C)C(=O)c1cccc(F)c1` the value was “inactive”; for `C[C@H]1CN([C@@H](C)CO)C(=O)Cc2cc(NC(=O)CCN3CCOCC3)ccc2O[C@@H]1CN(C)Cc1ccncc1`, “inactive”; for `C[C@H]1CN([C@@H](C)CO)C(=O)c2cccc(NC(=O)Nc3cccc4ccccc34)c2O[C@H]1CN(C)CC1CCCCC1`, “inactive”.

With `COC(=O)c1cc(S(=O)(=O)N2CCOCC2)cn1C`, the cytotoxicity call is “inactive”. Regarding `C[C@@H]1CCCCO[C@@H](CN(C)Cc2ccc3c(c2)OCO3)[C@@H](C)CN([C@H](C)CO)C(=O)c2cc(NC(=O)Nc3cccc4ccccc34)ccc2O1`, the cytotoxicity call was “inactive”. For `O=C(C[C@@H]1C[C@H]2c3cc(NS(=O)(=O)c4ccccc4)ccc3O[C@H]2[C@H](CO)O1)NCC(F)(F)F` the value was “inactive”; for `COc1ccc(S(=O)(=O)Nc2ccc3c(c2)C(=O)N([C@H](C)CO)C[C@@H](C)[C@@H](CN(C)S(=O)(=O)c2cn(C)cn2)O3)cc1`, “inactive”. For `COc1ccc([Si](C)(C)[C@H]2[C@H](CCn3cc([C@H](O)c4ccccc4)nn3)O[C@@]3(C(=O)N(C)c4c(Br)cc(C)cc43)[C@@H]2C)cc1` the value was “active”; for `C[C@@H]1CN([C@@H](C)CO)C(=O)c2cc(NC(=O)Nc3ccccc3)ccc2O[C@@H]1CN(C)Cc1ccc(C(=O)Nc2ccccc2N)cc1`, “active”; for `CN(C)C(=O)C[C@@H]1CC[C@H]2[C@H](COc3ccc(NS(=O)(=O)c4cccc(F)c4)cc3C(=O)N2C)O1`, “inactive”.

`CC1(C)SC2C(NC(=O)C(N)c3ccccc3)C(=O)N2C1C(=O)[O-].[Na+]` (stereo not drawn): the cytotoxicity call is “inactive”. For `C[C@H]1CN([C@@H](C)CO)C(=O)Cc2cc(NC(=O)Cn3cnnn3)ccc2O[C@H]1CN(C)Cc1ccc(-c2ccccc2)cc1` the value was “inactive”; for `C[C@@H]1CN([C@H](C)CO)C(=O)Cc2cc(NC(=O)Nc3ccc(F)cc3)ccc2O[C@@H]1CN(C)CC1CCCCC1`, “active”. For `Fc1ccc(-c2nc3c4ccccc4c4ccccc4c3[nH]2)cc1` the value was “active”; for `C[C@H](CO)N1C[C@H](C)[C@@H](CN(C)Cc2ccccc2)Oc2ccc(NC(=O)CCCN(C)C)cc2C1=O`, “inactive”; for `COc1ccc(S(=O)(=O)Nc2ccc3c(c2)C(=O)N([C@@H](C)CO)C[C@H](C)[C@H](CN(C)S(=O)(=O)c2ccc(Cl)cc2)OCCCC[C@H](C)O3)cc1`, “inactive”. For `C[C@@H]1CN([C@H](C)CO)C(=O)c2cc(NC(=O)C3CCCCC3)ccc2O[C@@H](C)CCCCO[C@H]1CN(C)C(=O)c1ccccc1` the value was “inactive”; for `O=C(C[C@H]1C=C[C@@H](NC(=O)c2cccnc2)[C@@H](CO)O1)NCCN1CCCCC1`, “inactive”.
